Compound activity (PubChem BioAssay)
Myeloid diff 2 = induction of myeloid progenitor differentiation, primary screen, cell-based, flow cytometry, MLPCN library; 360,000 tested, 1% active; ER-HoxA9 myeloid progenitors, lysozyme-GFP differentiation; calls only at 10 µM; AID 624256, 2012;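 active = normalized GFP-positive differentiation at or above the plate's own cutoff, the solvent-only control mean plus 3 SD; inconclusive = no clear call, values can overlap the other calls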;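 note: cells exposed to compound for four days before flow analysis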
Glyco luc inh = increase of ERlucT glycosylation luciferase signal, primary screen, N-linked glycosylation inhibitor project, D54 ERlucT cells, luminescence, set 2 | D54 ERlucT glycosylation luciferase reporter, 24 h; percent of 100 nM tunicamycin response | reporter increase, % at 12.5 µM | 360,000 tested, 0.23% active | AID 588692, 2011;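 active = mean luciferase reporter signal, scaled so untreated is 0 and the glycosylation-blocking control 100, at or above a set limit in every replicate; inconclusive = mean reaches the limit but not every replicate does; inactive = mean below the limit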;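 note: luciferase carries N-glycosylation sites so blocking glycosylation raises the light; 0% = median of neutral control wells and 100% = median of 100 nM tunicamycin wells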
Vif imaging = HIV Vif self-association inhibitors, primary screen, imaging, HEK293T, single point. HEK293T cells, Vif self-association by quenched fluorescence, 24 h. inhibition, % at 7.49 µM. 340,000 tested, 0.35% active. AID 602346, 2012; in the data active = inhibition above about 50%, passing the limit was not always enough; inconclusive = no clear call, values can overlap the other calls; inactive = below about 31%
RAD54 branch = inhibitors of human RAD54 branch migration, primary screen, biochemical, fluorescence, single point | RAD54 Holliday junction branch migration, FAM/BHQ fluorescence | inhibition, % at 10.4 µM | 360,000 tested, 0.14% active | AID 602329, 2012;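 active = mean normalized replicate activity at least 40 and at least half of replicates scoring 40 or more; inconclusive = only one of the two criteria met; inactive = mean below 40 and under half of replicates reaching 40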;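 note: 0% = median of neutral control wells and 100% = median of positive control wells; inhibitors cause a drop in the FAM fluorescence signal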
Target sequence (Q92698 whole entry, looked up): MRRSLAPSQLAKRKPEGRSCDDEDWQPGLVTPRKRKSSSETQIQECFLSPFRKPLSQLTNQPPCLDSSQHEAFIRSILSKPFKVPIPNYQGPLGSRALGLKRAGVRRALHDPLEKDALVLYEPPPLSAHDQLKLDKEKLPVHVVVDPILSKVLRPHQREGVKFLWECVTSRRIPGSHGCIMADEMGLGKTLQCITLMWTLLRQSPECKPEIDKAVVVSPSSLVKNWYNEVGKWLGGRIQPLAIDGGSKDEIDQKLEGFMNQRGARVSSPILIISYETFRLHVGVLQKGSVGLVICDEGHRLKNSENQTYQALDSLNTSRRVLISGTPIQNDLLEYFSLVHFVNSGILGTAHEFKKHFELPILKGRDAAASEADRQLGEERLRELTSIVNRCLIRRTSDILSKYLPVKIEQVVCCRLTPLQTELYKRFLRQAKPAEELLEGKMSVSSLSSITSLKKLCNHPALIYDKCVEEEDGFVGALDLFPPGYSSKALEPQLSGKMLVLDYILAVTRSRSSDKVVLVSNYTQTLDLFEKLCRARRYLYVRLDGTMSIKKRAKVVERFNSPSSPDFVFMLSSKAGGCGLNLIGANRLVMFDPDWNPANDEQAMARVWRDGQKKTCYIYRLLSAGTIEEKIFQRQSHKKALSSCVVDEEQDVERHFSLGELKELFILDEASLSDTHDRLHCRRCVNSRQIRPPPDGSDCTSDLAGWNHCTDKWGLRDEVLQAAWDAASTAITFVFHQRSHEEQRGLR
ABCB6 inh MLPCN = ABCB6 transporter inhibitors, primary screen, K562-ABCB6 cells, flow cytometry, MLPCN library; K562-ABCB6 porphyrin accumulation, 1 h; stronger effect = lower value; fluorescence ratio to DMSO, % at 10 µM; 360,000 tested, 0.19% active; AID 602162, 2011;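 active = fluorescence ratio to DMSO below 75%, the collection mean minus 3 SD; inconclusive = too few cells collected in the well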;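 note: signal is porphyrin accumulated inside mitochondria; 100% equals median channel fluorescence of DMSO control wells; lower ratio means ABCB6 inhibition with less porphyrin fluorescence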
Myeloid diff CP1 = inducers of myeloid progenitor differentiation, confirmation, cell-based, GFP/Mac1 flow cytometry, cherry pick 01 | shares compounds with Myeloid diff 2 | ER-HoxA9 myeloid progenitors, GFP/Mac1 double-positive flow | AID 651706, 2012 | 2,300 tested, 2% active | calls only;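 active = share of green or green-and-red cells above 9 and 9% in run 1 or 4 and 3% in run 2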
GFP autofluor = compound fluorescence in myeloid differentiation counter-screen; ER-HoxA9 myeloid progenitors, no estrogen, GFP autofluorescence flow cytometry; vehicle wells 0%, positive control 100%; shares compounds with Myeloid diff 2; 2,300 tested, 7.4% active; AID 651707; fluorescence response, % (test concentration not listed);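 active = over 5% cells positive for green fluorescent reporter, or over 2% positive for both it and APC stain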;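 note: range taken on the double positive population between DMSO and positive control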
* hit, by the source's call; i = inactive; ? = inconclusive; . = not tested or not shown; + = active, no number. This is a sample that favours compounds with a hit; in the whole collection about 1.6% have one here.

SMILES	Myeloid diff 2	Glyco luc inh	Vif imaging	RAD54 branch	ABCB6 inh MLPCN	Myeloid diff CP1	GFP autofluor
O=C1Nc2ccccc2N(O)N1c1ccc(Cl)cc1	i	-2.2	-3.6	.	107.0	.	.
COc1cc(/C=C2/SC(=S)N(Cc3ccccc3)C2=O)ccc1OCC(=O)O	i	1.3	1.3	-2.6	153.0	.	.
COC(=O)C1CCCN1C(=O)c1cccs1 (stereo unspecified)	+	1.3	33.2	-3.0	92.0	i	0.3
COc1ccc(Oc2ccc(N/C=C3/CCCC3=O)cc2)cc1	i	-3.9	-14.6	?	96.0	.	.
O=C(CN1CCN(c2ncccn2)CC1)Nc1ccccc1-n1cccc1	+	-1.3	-6.6	-12.0	104.0	i	0.0
CC(N)c1csc(NC(=O)c2cc(C(C)(C)C)nn2Cc2ccccc2)n1 (stereo unspecified)	i	-6.6	.	9.8	126.0	.	.
COc1ccc(NC(=O)N(C)C[C@H]2OCCCC[C@@H](C)Oc3ccc(NC(=O)C4CCCCC4)cc3C(=O)N([C@@H](C)CO)C[C@H]2C)cc1	.	.	.	-3.0	.	.	.
Cc1cccnc1Sc1c([N+](=O)[O-])ncn1C	i	2.2	-16.8	-2.6	94.0	.	.
N#C/C(C(N)=O)=C1/SC(Cc2ccc(F)cc2)C(=O)N1c1ccccc1 (stereo unspecified)	i	-1.0	1.6	.	96.0	i	4.0
COc1ccc2nc(SCC(=O)Nc3ccc(S(=O)(=O)N4CCCC4)cc3)c(C#N)cc2c1	i	-1.9	-13.2	1.4	98.0	.	.
COc1cc(NC(=S)Nc2ccccn2)c(OC)cc1Cl	i	0.8	.	.	99.0	i	0.3
C[C@H]1CN([C@@H](C)CO)C(=O)c2cc(C3=CCCC3)cnc2O[C@H]1CN(C)C	.	.	.	-2.3	.	.	.
CC(C)OC(=O)N(C)C[C@H]1OCc2ccccc2-c2c(n(C)c3ccccc23)C(=O)N([C@H](C)CO)C[C@@H]1C	.	.	.	-1.2	.	.	.
CN(C)C(=O)c1ccc(-c2ccc3c(c2)[C@H]2[C@H](CCN2C(=O)C2CCOCC2)[C@@H](CO)N3C)cc1	.	.	.	11.6	.	.	.
CCC1(CC)NC(=O)N(CC(=O)OCC(=O)Nc2cc(C)ccc2C)C1=O	+	0.6	3.0	-26.7	93.0	i	0.0
COc1cccc(NC(=O)Nc2ccc(Cc3ccncc3)cc2)c1	+	-2.8	4.8	-1.9	99.0	i	0.6
NNC(=O)c1ccc(CSc2nc3ccccc3[nH]2)cc1	i	-0.4	1.7	.	104.0	i	0.3
COc1ccccc1CNC(=O)C[C@H]1CC[C@H](NC(=O)CC2CC2)[C@@H](CO)O1	.	.	.	-2.7	.	.	.
Cc1cccc(C(=O)NC2CCN(C(=O)N3CCOCC3)CC2)c1	+	3.7	-5.1	-3.7	93.0	i	0.0
Nc1nccc(NCCSCc2ccccc2)n1	+	11.0	-3.1	0.5	97.0	i	0.0
COc1ccc(N(CC(=O)NC2CCCC2)C(=O)Cn2nnc(-c3ccc(C)cc3)n2)cc1OC	i	-2.7	-7.0	-3.2	102.0	i	0.6
COCc1cc(C)nc2sc(C(=O)N3CCCCC3)c(N)c12	i	0.3	2.1	-6.8	101.0	i	0.0
COc1ccc(NC(=O)N(C)C[C@@H]2Oc3ccc(NC(=O)NC4CCCCC4)cc3CC(=O)N([C@H](C)CO)C[C@H]2C)cc1	.	.	.	8.2	.	.	.
Fc1ccc(-c2cc3nc(-c4ccccc4)cc(N4CCOCC4)n3n2)cc1	i	-1.4	-4.4	8.7	97.0	i	0.0
